Records with an inconclusive call do not appear. Active and inactive are the calls of the source. Calls follow the shape of the dose curve; as a rule, active = well fitted inhibition curve with a large enough effect; inconclusive = small, poorly fitted or top-dose-only effect; inactive = flat fitted curve, though single readings scatter.

Test in all cases: qHTS profiling for inhibitors of Plasmodium falciparum proliferation (AID 504749); also: nearly all actives have a fitted effect of over 60% in size
What all share (details): P. falciparum in erythrocytes, SYBR Green DNA, 72 h; series mostly up to 28.7 µM
For orientation: Quantitative high-throughput screening tests each substance at several concentrations.

One test relates to CP335. Put shortly:
(§1)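 Each compound contacts P. falciparum-infected red blood cells for 72 h at 37 C; lysis buffer (Tris, EDTA, saponin, Triton X, SYBR Green I) is added and fluorescence measured next morning; values normalized to controls.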

The test system of a further test is DIV14. Put shortly: as §1
The subject of a further test is DIV17. The procedure, abridged: as §1
The test system of a further test is ECU. Put shortly: as §1
In the next test the test system is GB4. Put shortly:
as §1

A further test concerns CP329. Put shortly:
as §1

The next test concerns Dd2. Put shortly: as §1
The test system of the next test is FAB9. The procedure, abridged:
as §1

In the next test the test system is DFO2036. Put shortly:
as §1

A further test deals with DIV30. The procedure, abridged:
as §1
Potency is read from the fitted curve at half-maximal effect.

As for `CCCCCCOc1ccc(C(=N)N(CCCC)CCCC)c2ccccc12`, the Potency in the test on CP335 is 8.49 µM (active); in the test on DIV14 it was 12 µM (active); in the test with DIV17, 12 µM (active); in the test with ECU, 8.91 µM (active); with GB4, 10.7 µM (active).

Consider `CC1=C(/C=C/C(C)=C/C=C/C(C)=C/CO)C(C)(C)CCC1`, for which the Potency entry with CP329 and in the test on FAB9 was “inactive” throughout. Besides, the Potency in the test with DIV14 is 12 µM (active); in the test with DIV17 it was 16.9 µM (active); in the test on Dd2 it was 14.1 µM (active); with ECU it was 10 µM (active).

For the compound `O=C(Nc1cccc(C(F)(F)F)c1)c1cc(Br)cc(Br)c1O`, the Potency in the test on DFO2036 was 10 µM (active); in the test with DIV14, 13.5 µM (active); with DIV17, 13.5 µM (active); in the test on DIV30, 13.5 µM (active); with ECU, 10 µM (active).

As to `CC(Cc1ccc(O)c(O)c1)C(C)Cc1ccc(O)c(O)c1` (configuration not stated), the Potency entry in the test on CP329, in the test with CP335, with DFO2036, in the test with DIV30, with ECU and in the test on FAB9 was “inactive” in each case.

Consider `Nc1c(Br)cc(Br)cc1CNC1CCC(O)CC1` (configuration not stated), for which the Potency entry with CP329, in the test with DFO2036, in the test on DIV14, in the test with DIV17, in the test with DIV30 and in the test on Dd2 was “inactive” in each case. Besides, the Potency result in the test with ECU and in the test on FAB9 was “inactive” each time.

In the case of `O=C(Nc1ccc(Br)cc1)c1cc(Br)c(Br)s1`, the Potency in the test on DIV14 is 10.7 µM (active). In addition, the Potency entry in the test on FAB9 is “inactive”.

With `C=C1C(=CC=C2CCC[C@@]3(C)[C@@H]2CC[C@H]3[C@H](C)CCCC(C)C)C[C@@H](O)C[C@@H]1O`, the Potency result in the test on CP329, with DIV14, in the test with DIV30, in the test with FAB9 and with GB4 was “inactive” each time. Further, the Potency with Dd2 and with ECU was 10 µM (active) each time.

With `CCOC(=O)C1=CC2(CC)CCCN3CCc4c(n1c1ccccc41)C32` (configuration not stated), the Potency in the test on DFO2036 is 11.2 µM (active); with Dd2, 12.6 µM (active); with ECU it was 11.2 µM (active); with FAB9 it was 7.94 µM (active).

Regarding `COC(=O)[C@H]1[C@H]2CC3c4[nH]c5ccccc5c4CCN3C[C@@H]2CC[C@@H]1O` (some centres not stated), the Potency result in the test with DFO2036, in the test with Dd2, with ECU and in the test on FAB9 was “inactive” each time.

Source of the values: PubChem BioAssay (NCATS).
